Results: the supplement of paper PMC3616981
± gives the standard deviation of the averaged measurements.

Tests used:
[1] = compound: CC(C)c1cccc(C(C)C)c1N1C(=O)c2ccc(O)cc2C1=O; assay: reporter fold induction vs vehicle; higher = higher reporter activity
Method in brief: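 Values give reporter activity as fold induction compared with vehicle, averaged across replicates where available. The multiplexed cellular reporter system carried 48 cis and 25 trans constructs, and ToxCast Phase II chemicals were run at 8 concentrations from 0.091 to 200 µM.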

[2] = compound: CC(C)c1cccc(C(C)C)c1N1C(=O)c2ccc(O)cc2C1=O; assay: BioMAP readout fold decrease vs vehicle (vehicle/treated); higher = stronger decrease of the readout vs vehicle (values <1 mean increase)
Description: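 BioSeek BioMAP human primary cell (co-)culture systems (3C, 4H, LPS, SAg, BE3C, CASM3C, hDFCGF, KF3CT) treated with 5HPP-33 at 1.48, 4.44, 13.3 and 40 µM. Read-outs are protein levels by ELISA, proliferation and SRB total protein. Duplicate rows per assay are averaged as replicates. Tested in ToxCast Phase II for this study; exposure time not stated.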
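Wherever BioMAP readout fold decrease vs vehicle (vehicle/treated) is given: Co-cultures of keratinocytes, bronchial epithelial and smooth muscle cells, fibroblasts, HUVECs and PBMCs under stimuli like LPS, TNF-α, IFN-γ, IL-1β, TGF-β or EGF, SRB reflecting cytotoxicity.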

| Target | reporter fold induction ([1]; 0.091 µM) | reporter fold induction ([1]; 0.274 µM) | reporter fold induction ([1]; 0.823 µM) | reporter fold induction ([1]; 2.469 µM) | reporter fold induction ([1]; 7.407 µM) | reporter fold induction ([1]; 22.22 µM) | reporter fold induction ([1]; 66.67 µM) | reporter fold induction ([1]; 200 µM) | BioMAP readout fold decrease ([2]; 1.48 µM) | BioMAP readout fold decrease ([2]; 4.44 µM) | BioMAP readout fold decrease ([2]; 13.3 µM) | BioMAP readout fold decrease ([2]; 40 µM) |
| --- | --- | --- | --- | --- | --- | --- | --- | --- | --- | --- | --- | --- |
| VDR_TRANS | 1.07 | 1.13 | 1.1 | 1.39 | 1.07 | 1.41 | 1.2 | 1.54 | – | – | – | – |
| PBREM_CIS | 1.05 | 1.04 | 0.916 | 0.965 | 1.24 | 1.15 | 1.19 | 1.16 | – | – | – | – |
| XTT_Cytotoxicity | 97.6 ± 5.6 | 107 ± 18 | 111 ± 0.85 | 108 ± 3.1 | 123 ± 3.8 | 111.2 ± 0.75 | 113.8 ± 0.46 | 106.5 ± 0.33 | – | – | – | – |
| Ets_CIS | 1.02 | 0.953 | 1.01 | 1.02 | 1 | 0.917 | 1.01 | 0.897 | – | – | – | – |
| Sp1_CIS | 1.04 | 1.04 | 1.02 | 0.989 | 1.11 | 1.08 | 1.39 | 2.02 | – | – | – | – |
| C_EBP_CIS | 1.02 | 0.969 | 1.04 | 1.04 | 1.12 | 0.945 | 1.31 | 1.32 | – | – | – | – |
| AP_1_CIS | 1.01 | 0.867 | 0.986 | 0.984 | 1.2 | 1.44 | 1.7 | 0.71 | – | – | – | – |
| M_61_TRANS | 0.964 | 1.01 | 0.995 | 1.01 | 1.01 | 1 | 0.996 | 0.992 | – | – | – | – |
| NRF2_ARE_CIS | 1.19 | 1.1 | 0.995 | 0.886 | 1.15 | 1.48 | 2.47 | 0.886 | – | – | – | – |
| GR_TRANS | 0.906 | 1.07 | 1.06 | 1.18 | 0.95 | 1.13 | 1.24 | 1.38 | – | – | – | – |
| p53_CIS | 1.06 | 1.04 | 1.03 | 0.969 | 0.996 | 0.831 | 1.19 | 0.456 | – | – | – | – |
| ERRg_TRANS | 1.02 | 1.11 | 1.14 | 1.02 | 0.941 | 1.07 | 0.845 | 0.391 | – | – | – | – |
| M_19_TRANS | 1.08 | 0.97 | 1.01 | 0.967 | 0.981 | 0.997 | 1.01 | 1.02 | – | – | – | – |
| M_19_CIS | 1.01 | 1.01 | 0.978 | 1.01 | 0.961 | 0.953 | 1.05 | 0.776 | – | – | – | – |
| NF_kB_CIS | 1.08 | 0.96 | 0.971 | 0.979 | 0.968 | 1.08 | 1.39 | 1.06 | – | – | – | – |
| BE3C_TGFb1 | – | – | – | – | – | – | – | – | 1.05 ± 0.079 | 1.09 ± 0.061 | 1.117 ± 0.0036 | 1.32 ± 0.1 |
| BE3C_PAI1 | – | – | – | – | – | – | – | – | 1.18 ± 0.056 | 1.236 ± 0.012 | 1.5 ± 0.03 | 1.91 ± 0.13 |
| CASM3C_LDLR | – | – | – | – | – | – | – | – | 1.1 ± 0.017 | 1.188 ± 0.002 | 0.969 ± 0.038 | 2.21 ± 0.034 |
| SAg_IL8 | – | – | – | – | – | – | – | – | 1.12 ± 0.039 | 1.19 ± 0.029 | 0.963 ± 0.026 | 1.36 ± 0.052 |
| 4H_MCP1 | – | – | – | – | – | – | – | – | 1.01 ± 0.026 | 0.699 ± 0.023 | 0.623 ± 0.0095 | 1.43 ± 0.071 |
| hDFCGF_IL8 | – | – | – | – | – | – | – | – | 1.03 ± 0.018 | 0.964 ± 0.017 | 0.8858 ± 0.0045 | 0.9866 ± 0.0065 |
| KF3CT_TGFb1 | – | – | – | – | – | – | – | – | 1.03 ± 0.011 | 1.044 ± 0.0031 | 1.11 ± 0.021 | 2.33 ± 0.15 |
| RORg_TRANS | 1.15 | 1.17 | 1.17 | 1.35 | 1.43 | 0.891 | 0.575 | 0.332 | – | – | – | – |
| Xbp1_CIS | 1.06 | 0.98 | 0.93 | 0.937 | 1.21 | 1.13 | 1.74 | 4.47 | – | – | – | – |
| 3C_IL8 | – | – | – | – | – | – | – | – | 0.994 ± 0.019 | 0.925 ± 0.011 | 0.7655 ± 0.0039 | 1.132 ± 0.0075 |
| hDFCGF_MCSF | – | – | – | – | – | – | – | – | 1.03 ± 0.01 | 0.98 ± 0.05 | 1.21 ± 0.024 | 2.01 ± 0.16 |
| CASM3C_IL6 | – | – | – | – | – | – | – | – | 0.923 ± 0.002 | 0.9348 ± 0.0071 | 0.8611 ± 0.001 | 0.752 ± 0.0092 |
| 3C_MCP1 | – | – | – | – | – | – | – | – | 1.04 ± 0.015 | 0.986 ± 0.0064 | 0.8619 ± 0.0073 | 0.919 ± 0.018 |
| CASM3C_HLADR | – | – | – | – | – | – | – | – | 0.895 ± 0.021 | 0.797 ± 0.061 | 1.41 ± 0.07 | 2.61 ± 0.45 |
